# Assay outcomes: PubChem, several laboratories
# Mtb bLac sens: beta-lactam sensitization of Mtb H37Rv | M. tuberculosis H37Rv growth with meropenem, percent inhibition | inhibition, % at 25 µM | 330,000 compounds, 0.27% hits | AID 434955; call rule not given here;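 note: growth measured after seven days incubation then overnight dye step; 0% = bacteria only wells and 100% = bacteria with antibiotic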
# CCHFV vOTU inh: CCHFV vOTU protease inhibition. Pep-AMC fluorescence. inhibition, % at 11.5 µM. 370,000 compounds, 0.55% hits; note: 0% = vehicle wells with enzyme and 100% = no enzyme wells
# RecA splice inh: blocks M. tuberculosis RecA intein splicing | P9WHJ3 | cell-free RecA intein splicing, fluorescence | inhibition, % (test concentration not listed) | 290,000 compounds, 0.75% hits; in the data active = inhibition above about 30%; inconclusive = no clear call, values can overlap the other calls;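 note: 0% = vehicle wells and 100% = reference inhibitor control wells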
# Target sequence (P9WHJ3 whole entry, looked up, canonical isoform): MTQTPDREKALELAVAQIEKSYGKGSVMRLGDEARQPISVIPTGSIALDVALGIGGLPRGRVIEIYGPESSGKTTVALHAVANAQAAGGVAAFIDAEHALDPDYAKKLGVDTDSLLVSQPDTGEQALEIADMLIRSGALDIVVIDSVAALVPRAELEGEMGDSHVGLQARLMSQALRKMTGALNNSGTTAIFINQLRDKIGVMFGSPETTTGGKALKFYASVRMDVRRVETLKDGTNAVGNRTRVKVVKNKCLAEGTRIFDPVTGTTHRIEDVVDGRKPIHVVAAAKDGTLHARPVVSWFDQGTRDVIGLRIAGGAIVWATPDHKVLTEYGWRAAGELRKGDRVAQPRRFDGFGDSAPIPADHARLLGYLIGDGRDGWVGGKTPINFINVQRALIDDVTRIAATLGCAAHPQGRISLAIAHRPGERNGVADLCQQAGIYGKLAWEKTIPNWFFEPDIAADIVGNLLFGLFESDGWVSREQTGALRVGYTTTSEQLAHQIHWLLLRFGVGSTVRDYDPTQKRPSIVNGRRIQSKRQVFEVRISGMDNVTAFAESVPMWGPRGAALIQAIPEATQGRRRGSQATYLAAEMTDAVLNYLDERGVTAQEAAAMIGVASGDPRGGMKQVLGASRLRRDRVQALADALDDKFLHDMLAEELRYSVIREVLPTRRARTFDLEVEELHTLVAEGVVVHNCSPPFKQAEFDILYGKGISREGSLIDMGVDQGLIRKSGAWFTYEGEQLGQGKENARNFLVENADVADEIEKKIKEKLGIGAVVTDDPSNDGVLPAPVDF
# GDH-TPI counter: inhibits GDH-TPI coupling enzymes, artifact for Mtb FBA screen | GDH-TPI coupled enzyme counterscreen, NADH absorbance | inhibition, % at 4.8 µM | 360,000 compounds, 1.2% hits;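 note: 0% = DMSO wells and 100% = wells lacking the enzyme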
# Mtb FBA inh: inhibits M. tuberculosis FBA enzyme; inhibition, % at 1 µM; 360,000 compounds, 2.3% hits; purified M. tuberculosis FBA, fluorescence read-out; P9WQA3; in the data active = inhibition above about 27%;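 note: 0% = vehicle and 100% = reference inhibitor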
# Active calls of the source: *; i = inactive; ? = inconclusive; · = not tested or not shown; + = active, no number. A selection: hits, their analogues and other compounds. The true share with any hit is near 4.2%. Cut-off read from the data, not from the text of the source, unless noted: active = inhibition above about 30%; inactive = the rest.
SMILES,Mtb bLac sens,CCHFV vOTU inh,RecA splice inh,GDH-TPI counter,Mtb FBA inh
COc1cc2c(cc1OC)-c1cc3ccc4c(c3c[n+]1CC2)OCO4,-1,23,-43,35*,-1
Nc1c(C(=O)N2CCOCC2)cnn1Cc1ccccc1,·,-6,·,·,·
N#Cc1c(-c2ccco2)cc(-c2ccc(F)cc2)nc1N,3,-76,-5,16,154*
Cc1ccc(S(=O)(=O)N2CCCc3nc(-c4ccc(Br)cc4)ccc32)cc1,·,-3,·,·,·
CCOC(=O)C1Nc2ccc(C)cc2C2C=CCC12 (configuration not stated),-3,14,3,-3,0
C=CCN1C(C(=O)OC)CN(Cc2cn(Cc3ccc(OC)cc3)nn2)CCS1(=O)=O (configuration not stated),·,-5,·,·,·
Cc1ccc(CNC(=O)c2cc3c(=O)n4ccccc4nc3n(CC3CCCO3)c2=N)cc1 (configuration not stated),-1,·,-1,3,+
COc1cc(N2N=C(c3ccccc3)CC2c2ccccc2)c(C=O)cc1C=O (configuration not stated),-2,8,-2,20,-1
COC(=O)[C@]12C[C@H](CC(=O)NCc3ccc(OC)c(OC)c3)C(=O)N(Cc3ccco3)C1=C[C@H](C1CCCC1)O[C@@H]2C,·,5,·,·,·
COC(=O)c1ccc(C(=O)OC)c(NC(=S)N2CCN(c3ccccc3)CC2)c1,6,-62,0,16,30*
OC(c1ccccc1)(c1ccccc1)C1CCN(CCCNc2cccc(Br)c2)CC1,·,-1,·,·,·
CCCCc1c(O)n2c(nc3ccccc32)[nH]c1=O,-1,2,-1,0,-12
CCOc1ccc(C2C(C#N)=C(N)N(N(C)C)C3=C2C(=O)CC(C)(C)C3)cc1 (configuration not stated),1,-9,-7,13,2
Cc1c(C)c2c(OCC(=O)N3CCC(C(N)=O)CC3)cc3c(c2oc1=O)CCC(C)(C)O3,-1,-185,-4,27,+
COC(=O)CCC(=O)OC1(C)C(=O)C2=CN(CCCCO)C(c3ccc(OC)cc3)=CC2=C(Br)C1=O (configuration not stated),16,·,48*,·,·
COc1cc2sc3cc(NCCCN4CCOCC4)ccc3c(=O)c2cc1OC,81,-53,·,24,34*
COc1cccc(/C=N/NC(=O)c2ccc(=O)[nH]n2)c1O,1,6,-1,31*,3
Cc1ccc(CN2CC(C(=O)NCC(=O)Nc3c(C)cccc3C)CC2=O)cc1 (configuration not stated),-15,2,-4,8,4
Cc1ccc(NC(=O)CSc2nnc(-c3cccnc3)n2Cc2ccco2)c(C)c1,·,-6,·,·,·
COC(=O)C1CN(Cc2cn(Cc3ccccc3)nn2)CCS(=O)(=O)N1Cc1ccc(F)cc1 (configuration not stated),·,-8,·,·,·
Cc1cc(=O)[nH]c(N/N=C/c2ccc(-c3ccc(F)cc3)o2)n1,91,18,-5,37*,0
COc1ccc(C2C=C(c3ccc(C)cc3)Nc3ncnn32)cc1 (configuration not stated),·,-65,i,4,+
COc1ccc(-c2cc(C(=O)N3CC(C)CC(C)C3)c3ccccc3n2)cc1 (configuration not stated),-15,-68,5,13,50*
OC(c1ccccc1)(c1ccccc1)C1CCN(CCCOc2ccc(-c3ccncc3)cc2)CC1,·,18,·,·,·
CCN(C[C@@H]1[C@@H](c2ccccc2)[C@H](CO)N1S(C)(=O)=O)C(=O)C1CCC1,·,-2,·,·,·
SMILES,Mtb bLac sens,CCHFV vOTU inh,RecA splice inh,GDH-TPI counter,Mtb FBA inh
O=c1c2c([nH]n1-c1ccccc1)CCSC2,-2,-5,63*,9,3
Cc1ccccc1C(=O)n1ccc2ccc(-c3ccc4ccn(Cc5ccccc5)c4c3)cc21,·,-11,·,·,·
Cc1ccccc1S(=O)(=O)NC(=NCc1ccc(F)cc1)c1ccccc1,3,-1,·,1,-2
COc1ccc(C(=O)/C=C/c2ccc3c(c2)OCCO3)cc1,3,6,·,36*,2
CC(=O)Nc1ccc2nc(NC(=O)c3cccs3)sc2c1,85,1,-2,53*,-2
CCCCCCCCN1CCS(=O)(=O)N(Cc2ccc(F)cc2)C(C(=O)OC)C1 (configuration not stated),·,26,·,·,·
O=C(Nc1nc2ccccc2[nH]1)c1ccc(S(=O)(=O)N2CCOCC2)cc1,3,-10,3,39*,4
CCOc1ccc(/C=C/C(=O)Nc2ccc(C(N)=O)cc2)cc1OC,1,-2,-4,51*,5
COc1cc2c(cc1O)CC[n+]1cc3c(OC)c(OC)ccc3cc1-2,2,17,0,33*,-4
COc1cc(N2C[C@@]3(O)CC[C@@H](O)[C@@H](OC)[C@@H]3[C@@](C)(O)[C@@H]2CC=C(C)C)cc(OC)c1OC,·,-1,·,·,·
O=C(CSc1nnc(COc2ccccc2)n1Cc1ccco1)Nc1ccc2c(c1)OCO2,·,-3,·,·,·
